From PubChem
Shown are actives, neighbours in structure and some others; about 3.3% of the full set was active somewhere.
Gli-Sufu antag = Gli-Sufu pathway antagonists, primary screen, luciferase luminescence, Sufu-KO-LIGHT cells, uHTS | Sufu-KO-LIGHT fibroblasts, Gli luciferase reporter luminescence | inhibition, % at 5 µM | 340,000 tested, 0.74% active;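 active means inhibition above about 55%, limit read from the data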;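 further: 0% = DMSO-treated cells and 100% = wells with medium but no cells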
SMARCA2 act = SMARCA2 (BRM) function activators, primary screen, cell-based, luminescence, high throughput; MG213 cells, MMTV-luciferase reporter, dexamethasone, overnight; activation, % at 9.1 µM; 370,000 tested, 1% active; AID 652017, 2013; in the data active means activation above about 7.8%;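 further: 0% = vehicle wells and 100% = reference activator wells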
esBAF inh = Bmi1 luciferase reporter increase in mESCs, primary screen, esBAF inhibitor project, mouse ES cells, Bmi1 luciferase knock-in, single point. 350,000 tested, 2% active. 24 h; 100% = twice the neutral-well signal. reporter increase, % at 12.5 µM; in the data active means activation above about 40%;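 further: 0% = median of the plate's neutral control wells and 100% = double that signal; a rise in the Bmi1 reporter signal indicates esBAF inhibition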
Jurkat NFkB inh = inhibitors of induced NF-kB luciferase reporter, primary screen, TCR NF-kB activation inhibitor project, cell-based, luminescence, uHTS. Jurkat, PMA/ionomycin-induced NF-kB luciferase reporter. inhibition, % at 4 µM. 330,000 tested, 0.53% active; in the data active means inhibition above about 50%
697 NFkB inh = inhibitors of PMA/ionomycin-induced NF-kB reporter, 697 cells, primary screen, B-cell NF-kB inhibitor project, cell-based, luminescence, uHTS; 697 B-cell NF-kB luciferase reporter, 16 h; inhibition, % at 4 µM; 330,000 tested, 0.33% active; in the data active means inhibition above about 35%
Gli antag conf = Gli-SUFU pathway antagonists, confirmation, single concentration, luciferase luminescence, Sufu-KO-LIGHT cells | shares compounds with Gli-Sufu antag | 2,500 tested, 40% active | Gli luciferase reporter | inhibition, % at 5 µM;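 active means mean inhibition at 5 µM reaching about 45%, limit read from the data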;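 further: plate controls were DMSO-treated cells for no effect and wells lacking cells for full effect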
SufuKO cytotox = cytotoxicity in Sufu-KO-LIGHT cells, confirmation, cytotoxicity control for Gli-SUFU antagonist project, cell-based, ATP luminescence, single concentration; cytotoxicity, % at 5 µM; 2,500 tested, 32% active; AID 651994, 2013; shares compounds with Gli-Sufu antag;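 active means mean cytotoxicity at 5 µM above about 25%, limit read from the data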;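 further: cells exposed to compound overnight for roughly 16 to 18 hours; plate controls were DMSO wells with cells for no effect and medium without cells for full effect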
Wnt3a cs = Wnt3a reporter signal inhibition, confirmation, counter-screen for Gli-SUFU antagonist project, Wnt-LIGHT cells, luminescence, single concentration. AID 651995, 2013. 2,500 tested, 20% active. Wnt3a-driven luciferase reporter. shares compounds with Gli-Sufu antag. inhibition, % at 6.25 µM;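 active means mean inhibition above about 25%, limit read from the data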
The depositor's hits bear a star; / = no result given.

SMILES	Gli-Sufu antag	SMARCA2 act	esBAF inh	Jurkat NFkB inh	697 NFkB inh	Gli antag conf	SufuKO cytotox	Wnt3a cs
Cc1nc2ncccn2c1-c1csc(Nc2ccc(O)cc2)n1	55*	-4	/	3	3	52*	19	-35
COCCNC(=O)C[C@@H]1C[C@@H]2c3cc(NS(=O)(=O)c4ccccc4)ccc3O[C@@H]2[C@@H](CO)O1	/	/	-3	/	/	/	/	/
O=C(Cc1nnc(NC(=O)c2ccccc2)s1)N/N=C/c1ccc(O)cc1	53	-1	10	6	-7	10	19	-36
Cc1cccc(NC(=S)N=Nc2c(O)n(CN3CCOCC3)c3ccccc23)c1C	2	0	/	11	18	/	/	/
Fc1ccc(Cn2nnc(-c3ccc(CN4CCOCC4)cc3)n2)cc1	4	-3	5	-12	-23	/	/	/
Cc1ccsc1/C=N/n1c(-c2ccncc2)n[nH]c1=S	56*	-1	/	-6	-10	10	7	1
CC(C)=CCC/C(C)=C/CNC(=O)C[C@H]1C[C@H](C(=O)N2CCCCC2)[C@@]2(C)c3[nH]c4cc(CCC(=O)N(C)C)ccc4c3CCN2C1=O	52	/	-40	/	-20	56*	32*	-18
N#Cc1ccc(OCC(=O)OCC(=O)Nc2sccc2C(N)=O)cc1	53	-1	-2	1	19	14	30*	3
Cc1ccccc1COC(=O)CNC(=O)c1sc2ccccc2c1Cl	65*	-1	11	4	7	21	10	-1
Cc1ccc(CN2CCC(CNS(=O)(=O)c3ccc(-c4ccc(=O)[nH]n4)s3)CC2)cc1	60*	3	-9	-1	11	21	12	12
O=C(O)Cc1csc(Nc2cccc(Cl)c2)n1	69*	3	/	-8	3	13	20	-31
C[C@@H]1CN([C@H](C)CO)C(=O)Cc2cc(NS(=O)(=O)c3ccc(Cl)cc3)ccc2O[C@@H]1CN(C)S(=O)(=O)c1cccs1	/	/	2	/	/	/	/	/
CCc1ccc2c(CN3CCN(S(=O)(=O)c4ccccc4F)CC3)cc(=O)oc2c1	56*	-5	/	2	14	14	0	-15
Cc1ccc(C(=O)N2CCN(c3nc4ccccc4n3C)CC2)cc1	70*	3	-3	-3	-14	13	23	-83
Cc1csc2ncnc(NCCc3ccccn3)c12	67*	-8	/	20	-4	57*	29*	27*
C[C@@H]1CCCCO[C@@H](CN(C)C(=O)Nc2ccccc2)[C@H](C)CN([C@H](C)CO)C(=O)c2cc(NC(=O)NC3CCCCC3)ccc2O1	/	/	9	/	/	/	/	/
O=C(NCCc1ccccc1)C1CCC(CNS(=O)(=O)c2ccccc2)CC1 (stereo not given)	50	-3	3	1	18	10	-7	-18
CCN(CCCNC(=O)c1cc2c(-c3cccc(OC)c3)nn(C)c2s1)Cc1ccccc1	59*	-1	-5	2	-6	16	7	-31
CCCNC(=O)C[C@@H]1CC[C@H]2[C@H](COc3ccc(NC(=O)c4cccs4)cc3C(=O)N2C)O1	/	/	-1	/	/	/	/	/
Cc1ccc(NC(=O)c2cnccn2)nc1	-54	4	28	-59	-63	/	/	/
CCOC(=O)c1oc2ccc(S(=O)(=O)n3nc(-c4ccc(Cl)cc4)cc3N)cc2c1C	54	-2	-15	38	-61	8	18	-11
Cc1ccc(NC(=O)N(C)c2ccccc2)cc1	-5	-1	23	/	/	/	/	/
COc1ccc(-c2cnnc(N/N=C/c3ccc(OC)c(OC)c3)n2)cc1	52	-4	/	-6	-25	4	23	-30
COc1ccc(N/C=C(\C#N)S(=O)(=O)c2ccc(Cl)cc2)c(OC)c1	65*	-3	0	7	3	14	-8	0
COc1cc(OC)cc(-c2cc(NC(C)=O)n[nH]2)c1	-17	1	2	14	3	/	/	/
SMILES	Gli-Sufu antag	SMARCA2 act	esBAF inh	Jurkat NFkB inh	697 NFkB inh	Gli antag conf	SufuKO cytotox	Wnt3a cs
Cn1c(=O)c2[nH]c(CCCCCCCCc3nc4ccccc4[nH]3)nc2n(C)c1=O	57*	-8	-34	/	/	66*	28*	-7
CNC(=O)C[C@@H]1CC[C@H]2[C@@H](COC[C@@H](O)CN2S(=O)(=O)c2ccc(Oc3ccccc3)cc2)O1	/	/	-5	/	/	/	/	/
CCOC(=O)c1c(C)n(CC)c2c1cc(O)c1ccccc12	-14	-1	-1	-20	-9	/	/	/
Nc1nc2ccccc2n1/N=C/c1ccc([N+](=O)[O-])s1	54	-6	/	19	-28	53*	19	-118
NS(=O)(=O)c1ccc(CCNCc2cc(Cl)ccc2OCc2ccccc2)cc1	56*	0	-4	15	-27	23	-6	-17
O=C(Nc1ccncc1)c1cccc(S(=O)(=O)N2CCc3ccccc32)c1	56*	-5	/	32	-35	55*	19	40*
C[C@H]1CN([C@@H](C)CO)S(=O)(=O)c2ccc(-c3ccccc3)cc2O[C@H]1CN(C)Cc1ccccc1	/	/	-15	/	/	/	/	/
Cn1cnnc1SCc1ccc(C(=O)N=Nc2c(O)n(Cc3ccc(Cl)cc3)c3ccccc23)cc1	52	-2	/	-10	-43	22	6	-5
C[C@@H](NC(=O)C[C@@H]1CC[C@H](NC(=O)CN2CCOCC2)[C@@H](CO)O1)c1ccccc1	/	/	-3	/	/	/	/	/
C[C@@H]1CCCCO[C@@H](CN(C)C(=O)Nc2ccc(F)cc2)[C@H](C)CN([C@@H](C)CO)C(=O)c2cc(NC(=O)CCC(F)(F)F)ccc2O1	/	/	-4	/	/	/	/	/
Cc1nc2c(-c3ccc(Cl)cc3)cnn2c(N)c1-c1ccc(F)cc1	63*	-6	-19	-51	-248	81*	18	84*
COc1ccc(/C=N/n2cnnc2)cc1COc1ccccn1	-1	0	-4	-2	2	/	/	/
CCCNC(=O)C[C@@H]1C[C@@H]2c3cc(NC(=O)Nc4ccccc4)ccc3O[C@@H]2[C@H](CO)O1	/	/	3	/	/	/	/	/
Cc1nc2ccc(NC(=O)c3cc(S(=O)(=O)N(C)c4ccccc4)ccc3Cl)cc2s1	75*	-5	/	/	/	73*	26*	53*
